Measured values published in PubChem BioAssay (NCATS).
Several values for one entry are separate records, joined by “and”; a condition that tells them apart may be missing. Equal values may be shown once. Activity calls are given as the source filed them. Where a call stands in place of a potency, no number is given. Calls come from the whole dose curve; as a rule, active = well fitted cell-killing curve with a large enough effect; inconclusive = small, poorly fitted or top-dose-only effect, or effect the other way; inactive = flat fitted curve, though single readings scatter.

assay: MultiTox-Fluor Cytotoxicity Assay - LYMP1-003 - Dead Cells (AID 961); details: LYMP1-003 lymphoblastoid cells, dead-cell protease fluorescence; series mostly up to 92.2 µM; note: nearly all actives have a fitted effect of over 70% in size
Excerpt: NIH Chemical Genomics Center [NCGC]
NIH Molecular Libraries Screening Centers Network [MLSCN]
National Institutes of Environmental Health Sciences [NIEHS]
National Toxicology Program [NTP]
We have developed a 1536-well cell-based assay for quantitative high throughput screening (qHTS) against a number of cell lines to determine in vitro cytotoxicity of small molecules. This particular assay uses a human lymphoblastoid cell line (LYMP1-003) purchased from Coriell Institute.
NCGC Assay Protocol Summary:
The MultiTox-Fluor Cytotoxicity Assay (Promega) is a homogeneous method to simultaneously measure the relative number of live and dead cells in culture by detecting changes in cell membrane integrity. There are two fluorogenic peptide substrates in the assay reagent. Viable cells are determined when the cell-permeant substrate (GF-AFC) enters the cell and is cleaved by protease from live cells resulting in liberated fluorophore. This live-cell protease activity restricted to viable cells is proportional to cell number. The dead cells are determined by using fluorogenic cell-impermeant peptide substrate (bis-AAF-R110) which cleaved by dead cell proteases leaking from damaged cell membrane.
Using the MultiTox-Fluor Cytotoxicity Assay, the relative number of dead cells was measured in the lymphoblastoid cell line with complete culture medium following compound treatment for 16 hours. The assay was performed in opaque black Kalypsys 1536-well plates. In the screen, tetraoctylammonium bromide was used as positive control. Library compounds were measured for their ability to cause acute toxicity in the cell line, as reflected by an increase in dead cell protease activity, in a concentration-dependent manner. Data were normalized to the controls for basal activity (DMSO only) and 100% stimulation (15 uM tetraoctylammonium bromide). AC50 values were determined from concentration-response data modeled with the standard Hill equation.
qHTS protocol for MultiTox-Fluor Cytotoxicity assay
[Step] [Parameter] [Value] [Description]
1. Reagent; 5 uL; 2500 lymphoblastoid cells/well
2. Time; 5 hr; 37 C incubation
4. Controls; 23 nL; Tetraoctylammonium bromide 6.4pM to 92 uM
5. Time; 16 hr; 37 C incubation
6. Reagent; 5 uL; MuliTox-Fluor Assay reagent
7. Time; 60 min; Room Temperature
8. Detection; dead-cell fluorescence (Ex/Em=485/520); EnVision plate reader
Keywords: cytotoxicity, lymphoblastoid cell line, fluorescence, NTPHTS, NTPHTS_NCGC, NIEHS, EPA, DSSTox, MLSMR, MLSCN, NIH Roadmap, qHTS, NCGC
Potency is the fitted concentration of half-maximal effect.

| Compound | Potency |
| --- | --- |
| O=C1C=CC(=O)C=C1 | inactive |
| COc1ccc2c(c1OC)C(=O)OC2C1c2cc3c(cc2CCN1C)OCO3 (stereo not given) | inactive |
| C=CCN=C=S | inactive |
| CCCCCl | inactive |
| O=C/C=C/c1ccccc1 | inactive |
| ClC=C(Cl)Cl | inactive |
| ClCC1CO1 (stereo not given) | inactive |
| Oc1cc(Cl)c(Cl)cc1Cl | inactive |
| C[C@H]1CC[C@@H]2[C@@H](C)[C@H]3[C@H](C[C@H]4[C@@H]5CC=C6CC(O[C@@H]7O[C@H](CO)[C@H](O)[C@H](O[C@@H]8O[C@H](CO)[C@@H](O)[C@H](O)[C@H]8O)[C@H]7O[C@H]7O[C@@H](C)[C@H](O)[C@@H](O)[C@H]7O)CC[C@]6(C)[C@H]5CC[C@]34C)N2C1 (stereo not given in full) | 20 µM (active) |
| O=C1C2CC=CCC2C(=O)N1SC(Cl)(Cl)Cl (stereo not given) | 10 µM (active) and 7.94 µM (active) |
| O=Cc1ccco1 | inactive |
| O=C1CCO1 | inactive |
| C[C@]12CCC(=O)C[C@@H]1CC[C@@H]1[C@@H]2CC[C@]2(C)[C@@H](O)CC[C@@H]12 | inactive |
| CCCCCCCCOC(=O)c1ccccc1C(=O)OCCCCCCCC | inactive |
| O=[N+]([O-])c1ccc(F)c([N+](=O)[O-])c1 | inactive |
| CCOC(=O)c1ccccc1C(=O)OCC | inactive |
| [O]=[Cr](=[O])([OH])[O][Cr](=[O])(=[O])[OH] | inactive |
| CC(C)(C)c1cc(O)ccc1O | inactive |
| C[C@H]1CCC[C@H](O)CCCCCc2cc(O)cc(O)c2C(=O)O1 | inactive |
| [O]=[Cd] | inactive |
| CC(C)Nc1ccc(Nc2ccccc2)cc1 | 25.1 µM (active) |
| CC(C)CCON=O | inactive |
| Clc1ccccc1Cl | inactive |
| COC1=CC(=O)O[C@@H](/C=C/c2ccccc2)C1 | inactive |
| ClC(Cl)(Cl)Cl | inactive |
| O=C(O)C(Cl)(Cl)Cl | inactive |
| O=CC=O | inactive |
| NNC(N)=O | inactive |
| S=C=S | inactive |
| O=[N+]([O-])c1ccccc1 | inactive |
